Among the data in PubChem BioAssay (Tox21) are Potency and outcome values, retold here.

A short description of experiment [1]: qHTS assay to identify small molecule agonists of the sonic hedgehog signaling (Shh) pathway - cell viability counter screen (AID 1259366). Also: nearly all actives have a fitted effect of over 50% in size. As to conditions: NIH/3T3 Gli1-Luc viability, CellTiter-Fluor, 24 h; series mostly up to 92.4 µM. An outline of the steps:
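CellTiter-Fluor fluorescence read-out, 1 hr at 37C, added after 23hr compound exposure. Cells: 3T3 Gli1-Luc, an NIH/3T3 clone with stably integrated Gli1-Luc reporter, plated 4hr before compound.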

Experiment [2] can be described thus: qHTS assay to identify small molecule antagonists of the sonic hedgehog signaling (Shh) pathway - cell viability counter screen (AID 1259367). Also: nearly all actives have a fitted effect of over 55% in size. As to conditions: NIH/3T3 Gli1-Luc viability, CellTiter-Fluor, 24 h; series mostly up to 92.4 µM. An outline of the steps: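 Seed 3T3 Gli1-Luc cells at 2,000 per well; incubate 4 hr; add compound in DMSO, then conditioned medium; incubate at 37C with 5% CO2; add CellTiter-Fluor after 23 hr; read fluorescence 1 hr later.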

Experiment [3] in a line: qHTS assay to identify small molecule agonists of the androgen receptor (AR) signaling pathway in the presence of an antagonist - cell viability counter screen (AID 1259379).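 Also: MDA-kb2 human breast cancer cells carrying an MMTV luciferase reporter; nearly all actives have a fitted effect of over 25% in size.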 As to conditions: MDA-kb2 viability, CellTiter-Fluor, 16 h; series mostly up to 92.4 µM. An outline of the steps:
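A CellTiter-Fluor read-out measured viability of MDA-kb2 reporter cells (MMTV promoter with AR and GR response elements). Treatment: nilutamide 3.0uM final with compounds at 15 concentrations, 16 hr, 37C, 0% CO2.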

For experiment [4], the target named is Androgen receptor (Homo sapiens) (UniProt P10275). Put plainly: qHTS assay to identify small molecule agonists of the androgen receptor (AR) signaling pathway in the presence of an antagonist (AID 1259381; calls by dose curve; also: nearly all actives have a fitted effect of over 15% in size). Conditions: MDA-kb2 MMTV-luciferase, AR agonist + nilutamide, 16 h; series mostly up to 92.4 µM. An outline of the steps: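 Using human MDA-kb2 cells with an MMTV promoter–luciferase construct (AR and GR response elements), agonist activity is scored under 3.0uM nilutamide (final) co-treatment; 16hr incubation, 37C, luminescence readout via ONE-Glo.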

Experiment [5] can be described thus: qHTS assay to identify small molecule agonists or antagonists of the thyroid stimulating hormone receptor (TSHR) signaling pathway - wild type cell line counter screen (AID 1259384; calls by dose curve). As to conditions: HEK293 wild type, cAMP HTRF counter-screen, active compounds read high; series mostly up to 92.4 µM. Summed up: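 Wild-type Hek293 cells, 800/well, 18 h at 37C, then compound with Ro20-1724 for 30 min RT. cAMP by HTRF (cAMP-d2/anti-cAMP cryptate), 1 h RT, fluorescence read. 15 concentrations, triplicates.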

The nature of experiment [6]: qHTS assay to identify small molecule agonists of the estrogen receptor alpha (ER-alpha) signaling pathway in the presence of an antagonist - cell viability counter screen (AID 1259386).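 Also: cells exposed to compounds for 22 h at 37 °C before the viability read; nearly all actives have a fitted effect of over 30% in size.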 As to conditions: VM7Luc4E2 viability, CellTiter-Fluor fluorescence, 22 h; series mostly up to 92.4 µM. Summed up: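 ICI-182,780 at 10.0nM final accompanies the compound titration (15 concentrations, 22hr, 37C) on VM7Luc4E2 cells. The CellTiter-Fluor fluorescence readout runs in the same wells as the luciferase assay.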

Experiment [7] addresses Progesterone receptor (Homo sapiens) (UniProt P06401). As to the kind of experiment: qHTS assay to identify small molecule antagonists of the progesterone receptor (PR) signaling pathway (AID 1346795; active = well fitted inhibition curve with a large enough effect in the signal ratio in the repeat runs, not every such curve was filed as active; the % refers to the signal ratio; also: potency is read from the fitted curve at half-maximal effect). As to conditions: PR-UAS-bla HEK293T, beta-lactamase FRET ratio, 16 h; series mostly up to 92.4 µM. An outline of the steps: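 Beta-lactamase reporter, HEK293T PR-UAS-bla line; 2% charcoal-stripped FBS; 6 hr pre-incubation, 37C/5% CO2. Compound + R5020 1 nM final, 16 hr. LiveBLAzer B/G FRET substrate, 2 hr RT; fluorescence intensity read.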

The nature of experiment [8]: qHTS assay to identify small molecule agonists of the progesterone receptor (PR) signaling pathway - cell viability counter screen (AID 1346799; calls by dose curve; also: nearly all actives have a fitted effect of over 45% in size). Conditions: PR-UAS-bla HEK293T viability, CellTiter-Glo luminescence, 16 h; series mostly up to 92.4 µM. An outline of the steps: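 HEK293T PR-UAS-bla, 3,000 cells/well, 2% charcoal-stripped FBS; 6 h settle, compound 16 h at 37C/5% CO2; LiveBLAzer 2 h RT, then CellTiter-Glo 30 min RT, luminescence read.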

A short description of experiment [9]: qHTS assay to identify small molecule antagonists of the TGF-beta/Smad signaling pathway - cell viability counter screen (AID 1346824). Also: nearly all actives have a fitted effect of over 50% in size. As to conditions: SBE-bla HEK293T viability, CellTiter-Glo luminescence; series mostly up to 76.8 µM. Summed up:
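SBE-bla HEK 293T cells, incubated overnight, then compound plus 0.25 ng/mL TGF-beta1 (stock added) for 5 hr at 37 C. Viability was read in the same wells by CellTiter-Glo luminescence after 30 min at room temperature.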

Experiment [10] can be described thus: qHTS assay to identify small molecule agonists of the TGF-beta/Smad signaling pathway - cell viability counter screen (AID 1346829). Also: top concentration of the series differs between compounds; nearly all actives have a fitted effect of over 45% in size. As to conditions: SBE-bla HEK293T viability, CellTiter-Glo luminescence, 5 h; series mostly up to 76.8 µM. Summed up:
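In parallel with the Smad reporter read, viability of HEK 293T cells stably carrying SBE-bla is quantified by ATP luminescence following 5 hr compound treatment.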

Experiment [11] can be described thus: qHTS assay to identify small molecule agonists of the TGF-beta/Smad signaling pathway (AID 1346859; active = well fitted activation curve with a large enough effect in the signal ratio in the repeat runs, not every such curve was filed as active; the % refers to the signal ratio). Conditions: SBE-bla HEK293T, TGF-beta/Smad beta-lactamase reporter, 5 h; series mostly up to 76.8 µM. An outline of the steps:
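Read-out: fluorescence at 460 and 530 nm (405 nm excitation) after a 2 hr room-temperature incubation with beta-lactamase FRET substrate. SBE-bla HEK 293T cells had been treated with test compounds for 5 hr at 37 C.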

The nature of experiment [12]: Caspase-3/7 induction in HepG2 cells by small molecules, qHTS cell viability counter screen (AID 1346981). Also: nearly all actives have a fitted effect of over 30% in size. As to conditions: CellTiter-Fluor fluorescence, 17 h; series mostly up to 92.4 µM. An outline of the steps:
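Multiplexed with the caspase-3/7 assay: HepG2 cells, 16 hr compound treatment, CellTiter-Fluor viability detection by fluorescence.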

Experiment [13] concerns the target Cytochrome P450 2C9 (Homo sapiens) (UniProt P11712). As to the kind of experiment: Cytochrome P450 Family 2 Subfamily C Member 9 (CYP2C9) small molecule antagonists: luciferase reporter qHTS assay (AID 1671198). Also: potency is read from the fitted curve at half-maximal effect; nearly all actives have a fitted effect of over 50% in size. Conditions: P450-Glo CYP2C9 enzyme assay, luciferin luminescence; series mostly up to 115 µM. An outline of the steps:
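P450-Glo proluciferin substrate with CYP2C9 enzyme; 10 min RT preincubation, then NADPH regeneration 1 h at 37C; luciferin detection reagent 20 min RT, luminescence in relative luminescence units.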

The target in experiment [14] is Cytochrome P450 1A2 (Homo sapiens) (UniProt P05177). Put plainly: Cytochrome P450 Family 1 Subfamily A Member 2 (CYP1A2) small molecule antagonists: luciferase reporter qHTS assay (AID 1671199). Also: potency is read from the fitted curve at half-maximal effect; nearly all actives have a fitted effect of over 50% in size. As to conditions: P450-Glo CYP1A2 enzyme, luciferin luminescence, 1 h; series mostly up to 115 µM. An outline of the steps: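 CYP1A2 turnover of a luminogenic substrate was quantified after 1 h with NADPH regeneration at room temperature. Furafylline served as positive control.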
Sequence of Cytochrome P450 1A2 (Homo sapiens) (P05177 whole entry, looked up): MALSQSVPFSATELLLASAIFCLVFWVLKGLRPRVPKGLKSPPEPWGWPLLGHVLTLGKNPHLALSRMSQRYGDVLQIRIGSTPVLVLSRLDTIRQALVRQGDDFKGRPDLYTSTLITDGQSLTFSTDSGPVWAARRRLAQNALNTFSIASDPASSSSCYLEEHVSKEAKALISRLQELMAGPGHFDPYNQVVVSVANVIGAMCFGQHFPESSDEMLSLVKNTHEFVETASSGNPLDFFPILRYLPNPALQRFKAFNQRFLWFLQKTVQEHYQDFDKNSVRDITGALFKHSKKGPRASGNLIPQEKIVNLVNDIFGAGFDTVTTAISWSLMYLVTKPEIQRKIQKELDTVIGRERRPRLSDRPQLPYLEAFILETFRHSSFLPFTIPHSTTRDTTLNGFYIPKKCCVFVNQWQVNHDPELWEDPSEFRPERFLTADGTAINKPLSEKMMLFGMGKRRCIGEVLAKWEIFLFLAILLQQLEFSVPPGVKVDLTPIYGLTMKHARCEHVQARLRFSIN

Experiment [15] concerns the target Voltage-gated inwardly rectifying potassium channel KCNH2 (Homo sapiens) (UniProt Q12809). As to the kind of experiment: Human Ether-a-go-go-Related Gene (hERG) channel small molecule antagonists: fluorescence cell-based qHTS assay (AID 1671200). Conditions: hERG-U2OS cells, FluxOR thallium flux fluorescence; series mostly up to 76.8 µM. Summed up: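 Read-out: thallium influx as a surrogate for potassium, tracked as fluorescence (480 nm ex/540 nm em) every second for 2 min after Stimulus Buffer addition in dye-loaded hERG-U2OS cells.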

Experiment [16] deals with Nuclear receptor subfamily 1 group I member 3 (Homo sapiens) (UniProt Q14994). As to the kind of experiment: qHTS assay to identify small molecule antagonists of the constitutive androstane receptor (CAR) signaling pathway (AID 1224838).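 Also: HepG2 cells stably expressing hCAR with CYP2B6 luciferase reporter stimulated by CITCO; nearly all actives have a fitted effect of over 40% in size.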 Conditions: HepG2-CYP2B6-hCAR luciferase, CITCO-stimulated, 24 h; series mostly up to 92.4 µM. Summed up:
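Reporter luminescence was quantified after 24 h exposure of hCAR/CYP2B6-2.2kb double-stable HepG2 cells to compounds at 15 concentrations in the presence of 50 nM CITCO final.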

The target of experiment [17] is Estrogen receptor beta (Homo sapiens) (UniProt Q92731). As to the kind of experiment: qHTS assay to identify small molecule agonists of the estrogen receptor beta (ER-beta) signaling pathway (AID 1259377; active = well fitted activation curve with a large enough effect in the signal ratio in the repeat runs, not every such curve was filed as active; the % refers to the signal ratio). As to conditions: ER-beta-UAS-bla HEK293T, beta-lactamase FRET ratio, 16 h; series mostly up to 92.4 µM. An outline of the steps: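 Beta-lactamase reporter readout: fluorescence of LiveBLAzer B/G FRET substrate after 2 h at room temperature, following 16 h compound treatment of ER-beta-UAS-bla HEK293T cells at 37C in 2% charcoal-stripped FBS medium.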
Sequence of Estrogen receptor beta (Homo sapiens) (Q92731 whole entry, looked up): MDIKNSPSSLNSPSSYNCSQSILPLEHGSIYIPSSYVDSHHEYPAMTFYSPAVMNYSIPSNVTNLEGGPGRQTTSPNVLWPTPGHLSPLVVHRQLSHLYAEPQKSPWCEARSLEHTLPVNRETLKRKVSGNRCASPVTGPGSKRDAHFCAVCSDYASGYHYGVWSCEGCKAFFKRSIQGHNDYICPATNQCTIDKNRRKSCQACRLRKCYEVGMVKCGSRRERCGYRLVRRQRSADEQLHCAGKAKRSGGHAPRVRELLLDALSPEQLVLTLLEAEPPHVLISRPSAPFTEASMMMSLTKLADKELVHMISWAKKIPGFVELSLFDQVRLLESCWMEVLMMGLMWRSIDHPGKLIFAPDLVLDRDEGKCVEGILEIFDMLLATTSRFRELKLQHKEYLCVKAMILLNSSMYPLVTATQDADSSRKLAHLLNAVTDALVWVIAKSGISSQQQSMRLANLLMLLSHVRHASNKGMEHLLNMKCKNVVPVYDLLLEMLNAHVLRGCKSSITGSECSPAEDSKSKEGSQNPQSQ

Experiment [18] is described as follows: qHTS assay to identify small molecule antagonists of the sonic hedgehog signaling (Shh) pathway (AID 1259369; calls by dose curve; also: nearly all actives have a fitted effect of over 45% in size). As to conditions: NIH/3T3 Gli1-Luc reporter, Shh antagonist, luminescence 24 h; series mostly up to 92.4 µM. An outline of the steps:
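Conditioned medium drives Shh signalling in 3T3Gli1-Luc cells; compounds in DMSO co-applied, 24hr at 37 C, then luciferase luminescence.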

A short description of experiment [19]: qHTS assay to identify small molecule agonists of the hypoxia (HIF-1) signaling pathway (AID 1224846; active = well fitted activation curve with a large enough effect in the signal ratio in the repeat runs, not every such curve was filed as active; the % refers to the signal ratio). As to conditions: HRE-bla ME-180 cells, beta-lactamase ratio, 17 h; series mostly up to 76.8 µM. Summed up:
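Hypoxia-pathway activation was scored as increased beta-lactamase from an HRE-controlled reporter in ME-180 cells; plated at 2,000 cells per well with 0.5% dialyzed FBS, they were exposed 17 hrs to compounds and then given CCF4-AM.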

Experiment [20] concerns the target Thyrotropin-releasing hormone receptor (Homo sapiens) (UniProt P34981). As to the kind of experiment: qHTS assay to identify small molecule antagonists of the thyrotropin-releasing hormone receptor (TRHR) signaling pathway (AID 1346877; active = well fitted inhibition curve with a large enough effect in the repeat runs, not every such curve was filed as active). As to conditions: TRHR-HEK293, TRH-induced calcium fluorescence, antagonist mode; series mostly up to 51.3 µM. An outline of the steps:
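Screening used HEK293 cells engineered with TRHR, with a brief 5 min room-temperature compound exposure preceding addition of TRH to 1 nM. The read-out was kinetic calcium-dye fluorescence, concentration-response from 15 doses in triplicate.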

Results filed as inconclusive are left out. Calls of active or inactive are those of the source. Unless noted, calls follow the shape of the dose curve; as a rule, active = well fitted curve in the direction sought with a large enough effect in the repeat runs; inconclusive = weak or mixed curves; inactive = no such curve, though single readings can be large; an effect the other way counts as inactive or inconclusive.

Sequence of Progesterone receptor (Homo sapiens) (P06401 whole entry, looked up): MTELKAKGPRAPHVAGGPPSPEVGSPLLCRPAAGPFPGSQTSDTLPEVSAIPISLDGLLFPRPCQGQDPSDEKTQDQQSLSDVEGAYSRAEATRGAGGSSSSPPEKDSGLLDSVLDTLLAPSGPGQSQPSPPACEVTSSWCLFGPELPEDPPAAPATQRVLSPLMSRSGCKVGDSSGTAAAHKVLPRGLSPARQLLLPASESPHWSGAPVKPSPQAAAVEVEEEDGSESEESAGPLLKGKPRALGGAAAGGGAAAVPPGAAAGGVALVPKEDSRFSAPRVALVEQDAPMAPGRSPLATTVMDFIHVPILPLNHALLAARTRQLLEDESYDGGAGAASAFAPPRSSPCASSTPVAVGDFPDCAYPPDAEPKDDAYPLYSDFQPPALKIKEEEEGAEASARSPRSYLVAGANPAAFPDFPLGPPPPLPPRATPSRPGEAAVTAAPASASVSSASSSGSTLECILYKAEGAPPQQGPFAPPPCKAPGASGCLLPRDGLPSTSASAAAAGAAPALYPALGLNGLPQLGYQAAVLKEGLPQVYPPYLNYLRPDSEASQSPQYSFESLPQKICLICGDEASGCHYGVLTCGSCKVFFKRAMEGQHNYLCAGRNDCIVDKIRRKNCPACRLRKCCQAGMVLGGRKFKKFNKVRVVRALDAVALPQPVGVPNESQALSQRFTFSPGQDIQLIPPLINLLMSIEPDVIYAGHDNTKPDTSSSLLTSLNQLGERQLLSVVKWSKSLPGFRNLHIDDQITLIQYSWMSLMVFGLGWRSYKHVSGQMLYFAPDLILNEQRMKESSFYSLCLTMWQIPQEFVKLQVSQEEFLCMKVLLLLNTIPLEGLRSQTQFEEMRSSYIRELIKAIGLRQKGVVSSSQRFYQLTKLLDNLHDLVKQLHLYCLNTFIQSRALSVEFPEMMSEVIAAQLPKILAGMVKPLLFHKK
Sequence of Cytochrome P450 2C9 (Homo sapiens) (P11712 whole entry, looked up): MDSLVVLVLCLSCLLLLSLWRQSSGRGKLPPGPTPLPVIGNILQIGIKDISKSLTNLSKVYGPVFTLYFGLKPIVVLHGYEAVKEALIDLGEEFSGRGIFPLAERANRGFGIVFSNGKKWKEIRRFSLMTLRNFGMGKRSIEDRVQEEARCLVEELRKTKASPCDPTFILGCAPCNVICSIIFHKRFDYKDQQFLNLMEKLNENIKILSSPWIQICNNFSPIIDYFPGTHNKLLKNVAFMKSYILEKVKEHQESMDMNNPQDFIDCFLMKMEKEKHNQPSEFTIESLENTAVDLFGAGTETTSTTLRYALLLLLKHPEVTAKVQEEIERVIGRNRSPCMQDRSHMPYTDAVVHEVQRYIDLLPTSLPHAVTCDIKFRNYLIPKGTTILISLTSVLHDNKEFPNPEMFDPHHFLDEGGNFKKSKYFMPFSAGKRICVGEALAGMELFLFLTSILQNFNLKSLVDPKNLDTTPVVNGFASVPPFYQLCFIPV
Sequence of Nuclear receptor subfamily 1 group I member 3 (Homo sapiens) (Q14994 whole entry, looked up): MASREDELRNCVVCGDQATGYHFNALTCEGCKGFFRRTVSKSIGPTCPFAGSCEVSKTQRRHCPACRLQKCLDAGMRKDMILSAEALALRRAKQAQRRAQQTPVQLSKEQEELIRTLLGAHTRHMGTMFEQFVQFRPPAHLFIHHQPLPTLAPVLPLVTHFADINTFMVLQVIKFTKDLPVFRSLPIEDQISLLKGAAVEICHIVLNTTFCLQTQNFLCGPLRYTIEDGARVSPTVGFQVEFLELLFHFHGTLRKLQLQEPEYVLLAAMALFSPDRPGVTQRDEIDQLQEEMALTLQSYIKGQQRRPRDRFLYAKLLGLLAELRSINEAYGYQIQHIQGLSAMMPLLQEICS
Sequence of Thyrotropin-releasing hormone receptor (Homo sapiens) (P34981 whole entry, looked up): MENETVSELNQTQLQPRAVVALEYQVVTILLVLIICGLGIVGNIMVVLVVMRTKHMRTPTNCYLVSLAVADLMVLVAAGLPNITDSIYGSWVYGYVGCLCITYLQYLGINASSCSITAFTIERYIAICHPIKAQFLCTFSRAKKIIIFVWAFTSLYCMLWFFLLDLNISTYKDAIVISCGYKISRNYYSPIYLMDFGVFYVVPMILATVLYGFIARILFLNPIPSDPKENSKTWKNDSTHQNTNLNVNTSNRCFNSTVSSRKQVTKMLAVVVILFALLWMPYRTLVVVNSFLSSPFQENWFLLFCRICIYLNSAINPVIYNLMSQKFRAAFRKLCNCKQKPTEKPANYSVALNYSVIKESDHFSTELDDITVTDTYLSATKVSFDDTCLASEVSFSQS
Sequence of Voltage-gated inwardly rectifying potassium channel KCNH2 (Homo sapiens) (Q12809 whole entry, looked up): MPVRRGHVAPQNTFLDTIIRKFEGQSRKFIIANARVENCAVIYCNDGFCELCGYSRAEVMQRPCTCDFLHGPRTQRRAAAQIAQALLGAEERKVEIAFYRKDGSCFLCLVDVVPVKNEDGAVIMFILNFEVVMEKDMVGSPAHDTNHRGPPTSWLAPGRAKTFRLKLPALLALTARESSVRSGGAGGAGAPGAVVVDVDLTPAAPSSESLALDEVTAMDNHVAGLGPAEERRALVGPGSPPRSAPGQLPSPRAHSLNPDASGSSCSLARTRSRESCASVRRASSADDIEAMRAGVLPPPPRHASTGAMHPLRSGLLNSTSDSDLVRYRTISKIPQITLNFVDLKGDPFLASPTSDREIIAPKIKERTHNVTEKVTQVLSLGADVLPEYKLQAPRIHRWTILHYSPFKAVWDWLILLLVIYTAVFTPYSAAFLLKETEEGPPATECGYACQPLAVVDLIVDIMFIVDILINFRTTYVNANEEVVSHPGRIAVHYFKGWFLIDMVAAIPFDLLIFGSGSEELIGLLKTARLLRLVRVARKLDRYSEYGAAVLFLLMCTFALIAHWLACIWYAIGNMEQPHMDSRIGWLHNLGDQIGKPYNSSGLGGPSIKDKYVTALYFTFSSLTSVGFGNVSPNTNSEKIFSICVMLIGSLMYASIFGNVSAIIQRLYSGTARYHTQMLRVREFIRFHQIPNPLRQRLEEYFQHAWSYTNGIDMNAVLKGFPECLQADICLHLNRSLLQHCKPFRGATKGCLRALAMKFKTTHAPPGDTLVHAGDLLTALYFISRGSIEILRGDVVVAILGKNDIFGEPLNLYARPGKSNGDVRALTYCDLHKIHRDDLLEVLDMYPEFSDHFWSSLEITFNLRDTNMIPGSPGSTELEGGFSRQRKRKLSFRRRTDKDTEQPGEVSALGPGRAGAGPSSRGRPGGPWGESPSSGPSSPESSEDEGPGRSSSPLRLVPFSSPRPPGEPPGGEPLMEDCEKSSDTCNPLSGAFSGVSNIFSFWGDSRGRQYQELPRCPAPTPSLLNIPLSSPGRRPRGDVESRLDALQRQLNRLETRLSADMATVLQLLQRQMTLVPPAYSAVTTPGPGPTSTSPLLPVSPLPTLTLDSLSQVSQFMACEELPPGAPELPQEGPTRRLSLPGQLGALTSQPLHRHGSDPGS

For `Oc1c(I)cc(I)cc1I`, the Potency result in experiment [1], in experiment [2], in experiment [3], in experiment [4], in experiment [6] and in [8] was “inactive” in each case. Further, the Potency entry in experiment [9], in experiment [12] and in [15] was “inactive” throughout. Further, the compound was classed as inactive in experiment [5], in [10] and in experiment [11]. Also, the Potency was 30.6 µM (active) in experiment [7], 56.4 µM (active) in experiment [13] and 39.9 µM (active) in experiment [14].

Turning to `CC1(C)[C@H](C(=O)OCc2cccc(Oc3ccccc3)c2)[C@@H]1C=C(Cl)Cl`, in experiment [16], the Potency entry was “inactive”.

As for `Cc1ccc([N+](=O)[O-])cc1N`, the result in experiment [17] was inactive.

Turning to `Cc1ccc(O)cc1C`, the Potency entry in experiment [18] was “inactive”.

For the compound `N#CCCNCCC#N`, in [19], the result was inactive.

`O=[N+]([O-])c1ccccc1Cl`: in experiment [20], the result was inactive.
